TRPV1 agonist – activates the human vanilloid receptor TRPV1; TRPV1-expressing cells, Fluo-8 calcium influx, agonist mode; activation, % at 8.33 µM; 0.19% of 320,000 active; AID 540275; in the data active = activation above about 80%; inconclusive = between about 30% and that limit; also: 0% is about no effect
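Fluo-8 calcium influx in TRPV1-expressing cells, kinetic read (ex 480/em 520 nm). Compound added and read 3 min for agonist activity, followed by capsaicin at EC20 final and 2 min further read for enhancement.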
TRPV1 potentiator – potentiators of human vanilloid receptor 1 (TRPV1) | TRPV1-expressing cells, Fluo-8 calcium influx, capsaicin EC20 potentiation | potentiation, % at 8.33 µM | 0.02% of 320,000 active | AID 540277; in the data active = potentiation above about 80%; inconclusive = between about 30% and that limit; also: 0% is about no effect
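Cells expressing TRPV1 were dye-loaded with Fluo-8 and read kinetically: 10 s baseline, 3 min after compound (agonist portion), then 2 min after EC20 capsaicin (allosteric enhancer portion). Calcium-bound dye fluorescence at 480/520 nm.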
KCNH2 3.1 inh – inhibitors of human KCNH2 3.1 potassium channel isoform; activity change, % (tested at about 1.8 µM); AID 720553; 0.95% of 340,000 active; U2OS KCNH2 3.1, thallium flux FluxOr; active compounds read low;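 active = maximum activity change below -70%; inconclusive = maximum activity change from -70% to -50%; inactive = maximum activity change above -50%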;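 also: thallium influx rate constant from kinetic fluorescence after stimulation buffer; % is scaled to controls: 0 for no effect and ±100 for the full control effect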
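Measured as rate of thallium-driven FluxOr signal in transduced U2OS cells carrying the 3.1 channel, read kinetically for 2 min upon stimulation; values are rate constants scaled to DMSO control wells.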
hERG WT inh – blocks the wildtype human KCNH2 potassium channel. U2OS, BacMam KCNH2, thallium flux FluxOr; active compounds read low. activity change, % at 1.84 µM. 0.37% of 340,000 active. AID 720551;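 active = maximum activity change below -70%; inconclusive = maximum activity change between -70% and -50%; inactive = maximum activity change above -50%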; also: % is scaled to controls: 0 for no effect and ±100 for the full control effect
Target sequence (Q12809 whole entry, looked up): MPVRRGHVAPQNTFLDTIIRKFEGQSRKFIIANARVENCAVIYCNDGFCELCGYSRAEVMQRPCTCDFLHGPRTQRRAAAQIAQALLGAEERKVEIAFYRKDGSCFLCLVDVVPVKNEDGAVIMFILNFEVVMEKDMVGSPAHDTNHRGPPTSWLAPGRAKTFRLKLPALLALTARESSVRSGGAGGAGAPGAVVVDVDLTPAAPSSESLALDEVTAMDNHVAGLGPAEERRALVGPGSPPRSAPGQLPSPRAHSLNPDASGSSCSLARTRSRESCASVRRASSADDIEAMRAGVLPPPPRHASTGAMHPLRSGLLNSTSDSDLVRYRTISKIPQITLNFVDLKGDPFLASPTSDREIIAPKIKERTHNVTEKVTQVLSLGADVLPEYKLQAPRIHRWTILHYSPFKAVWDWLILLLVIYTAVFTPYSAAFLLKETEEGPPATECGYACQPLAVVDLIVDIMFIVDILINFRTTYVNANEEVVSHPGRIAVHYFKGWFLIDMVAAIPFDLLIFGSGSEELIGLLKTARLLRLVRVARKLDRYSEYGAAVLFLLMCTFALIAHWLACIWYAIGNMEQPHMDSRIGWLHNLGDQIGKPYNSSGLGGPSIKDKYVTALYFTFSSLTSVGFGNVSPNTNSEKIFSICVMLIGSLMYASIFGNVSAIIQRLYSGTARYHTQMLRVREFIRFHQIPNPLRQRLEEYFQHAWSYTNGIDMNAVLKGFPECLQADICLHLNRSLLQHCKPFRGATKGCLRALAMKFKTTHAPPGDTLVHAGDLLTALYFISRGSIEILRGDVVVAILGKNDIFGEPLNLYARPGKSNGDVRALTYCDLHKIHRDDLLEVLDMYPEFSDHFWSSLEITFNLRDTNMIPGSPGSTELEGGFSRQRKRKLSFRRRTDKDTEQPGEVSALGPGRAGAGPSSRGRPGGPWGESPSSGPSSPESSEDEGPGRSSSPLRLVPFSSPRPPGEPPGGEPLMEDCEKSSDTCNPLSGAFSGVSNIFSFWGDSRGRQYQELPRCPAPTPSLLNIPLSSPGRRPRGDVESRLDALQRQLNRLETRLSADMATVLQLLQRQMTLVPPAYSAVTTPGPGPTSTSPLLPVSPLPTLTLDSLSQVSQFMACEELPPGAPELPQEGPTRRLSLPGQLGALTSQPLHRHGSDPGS
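U2OS cells transduced with wild-type KCNH2 virus are loaded with FluxOr dye for 45 min, and thallium flux is measured in kinetic reads before and after stimulation buffer. Rate constants are normalized to DMSO controls.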
Starred values were filed as active, the others as inactive; i = inactive; ? = inconclusive; · = not tested or not shown. An excerpt weighted towards active compounds, which were near 1.2% of everything screened.

SMILES | TRPV1 agonist | TRPV1 potentiator | KCNH2 3.1 inh | hERG WT inh
Cc1cc(C)n(CCCN2CCC(C(=O)Nc3cccc(-c4cccc(F)c4)c3)CC2)n1 | 2 | 6 | -102* | -105*
CN(CC(=O)Nc1ccc(SC(F)F)cc1)C1CCCCC1 | ? | -12 | -94* | -37
O=C(CCl)N(O)c1ccc(C=Cc2ccccc2)cc1 | · | · | · | -7
CCCCc1ncc(CN2CCC(n3nccc3NC(=O)c3ccccc3OC)CC2)[nH]1 | 1 | 1 | -79* | -42
Cc1cnc2c(N)cc(C)c(C)c2c1 | · | · | 5 | 6
CCCNC(=O)Cn1c(=O)/c(=C/c2ccc(-c3ccc([N+](=O)[O-])cc3)o2)s/c1=C\C(=O)C(C)(C)C | · | · | -46 | -25
O=S(=O)(Nc1cc(Br)cc2cccnc12)c1ccccc1 | 19 | 10 | · | ·
c1csc(-c2nc(NCC3CCCO3)c3ccccc3n2)c1 (stereo not drawn) | ? | -15 | -6 | 7
O=C(NN=Cc1ccccc1)C(Oc1ccccc1)c1ccccc1 (stereo not drawn) | · | · | -41 | -3
CCN(CCNC(=O)c1ccc(C#N)cc1)c1cccc(C)c1 | 91* | -5 | -5 | 5
CSc1ccc(CN2CCC(n3nccc3NC(=O)C3CCOC3)CC2)cc1 (stereo not drawn) | -1 | 7 | -19 | 41
CNc1ccc2c3c(cccc13)C(=O)N(C)C2=O | 103* | -3 | -7 | -15
COCCNC(=O)c1ccc(CN2CCOCC2)cc1 | 2 | -12 | -9 | -133*
CCN(CC)C(=O)[C@H]1CC(CC(=O)NCC23CC4CC(CC(C4)C2)C3)C(=O)N2CCc3c([nH]c4ccc(OC)cc34)[C@]12C (stereo partly drawn) | · | · | -7 | -7
Cc1ccc(C)c(NC(=O)c2cc(-c3ccccc3O)n[nH]2)c1 | 3 | 7 | -81* | -6
O=C1C2=C(C(=O)c3ccccc31)C1O[C@](CCCCN3C(=O)c4ccccc4C3=O)(Cc3c1ccc1ccccc31)O2 | i | i | · | ·
S=c1nc(Cc2ccccc2)[nH]c2ccccc12 | ? | -8 | -15 | -17
Cc1nc2c(C)cccn2c1C(=O)c1ccccc1 | 5 | -11 | -84* | -5
c1ccc(-c2nc3ccccc3c3nc4ccccc4n23)cc1 | 3 | 3 | -3 | -12
CCOc1ncccc1C(=O)NCc1ccc(OC)c(OC)c1 | -2 | 10 | -102* | -6
O=C(Nc1cccc(S(=O)(=O)N2CCCCCC2)c1)c1ccc2c(c1)OCO2 | ? | 6 | -84* | -24
Cc1cc(C)c2c(n1)SCC(=O)N2CC(=O)Nc1ccc(C)c(C)c1 | 2 | 5 | -130* | 2
Cc1ccc2nc(-c3ccccc3)nn2c1 | · | · | 2 | 2
COc1cc2c(cc1OC)C(C(=O)Nc1ccc(F)c(Cl)c1)CC(=O)N2 (stereo not drawn) | -5 | 17 | -110* | 2
CN(Cc1c(C(=O)N/N=C/c2c(F)cccc2Cl)nnn1-c1nonc1N)C1CCCCC1 | · | · | 2 | -5
SMILES | TRPV1 agonist | TRPV1 potentiator | KCNH2 3.1 inh | hERG WT inh
COc1ccc(S(=O)(=O)N(CC(=O)N/N=C/c2cccs2)c2cc(C)cc(C)c2)cc1OC | 1 | 8 | -95* | 1
C=CCOC(=O)C(C#N)c1nc2ccccc2nc1N1CCN(Cc2ccccc2)CC1 (stereo not drawn) | 1 | -3 | -87* | ?
CC1=NN(c2nc(N)nc(/C(C#N)=C/c3ccc([N+](=O)[O-])o3)n2)C(C)(C)C1 | · | · | -72* | -6
O=C(CCCCCCCC(=O)N1CCCC1)N1CCCC1 | · | · | 14 | 0
N#CC(C(=O)NC1CC1)c1nc2ccccc2nc1N1CCN(C/C=C/c2ccccc2)CC1 (stereo not drawn) | 22 | -9 | -86* | -104*
Cc1cnc(CN2CCc3c([nH]c4ccccc34)C2C2CCCCC2)[nH]1 (stereo not drawn) | 0 | 11 | -72* | 9
O=C(CNc1cccc(C(F)(F)F)c1)N/N=C/C1CCCCC1 | 97* | -30 | -21 | -3
O=C(CCC1CCCNC1)c1ccccc1 (stereo not drawn) | -1 | 29 | · | ·
O=c1[nH]cnc(O)c1C(c1ccc([N+](=O)[O-])cc1)c1c(O)nc[nH]c1=O | -4 | 0 | -181* | -4
CCc1nc(Nc2cccc(F)c2)c2oc3ccccc3c2n1 | ? | 12 | -9 | -5
COc1ccc(Nc2nc(C)nc3c2oc2ccccc23)cc1 | 98* | -14 | 2 | 8
COc1cccc(-c2ccc(NC(=O)C3CCCN(Cc4cnc(C)n4C)C3)cc2)c1 (stereo not drawn) | 4 | -13 | ? | 26
CCOC(=O)c1cc(OC(C)=O)c2ccc(OC)c(OC)c2c1 | · | · | 1 | 2
F[B-](F)(F)c1cc2ccccc2s1 | · | · | 4 | 0
CC(=O)Nc1ccc(N2C(=O)c3ccc(S(=O)(=O)c4ccc(C(=O)O)cc4)cc3C2=O)cc1 | 0 | 20 | 22 | -168*
Cc1ccc2nc(SCC(=O)Nc3nonc3N)[nH]c2c1 | 3 | 2 | 8 | -9
O=C(N/N=C/c1ccc(Cl)cc1)c1ccc2nc[nH]c2c1 | · | · | -3 | -10
O=C(c1ccc2c(c1)OCO2)C1CCCN(Cc2ccccc2OC(F)F)C1 (stereo not drawn) | 16 | 2 | -22 | 28
COc1ccc(/C=N/NC(=O)c2cccnc2)cc1CN1CCN(c2ccc(F)cc2)CC1 | 2 | 0 | -80* | -18
O=C(NC(=S)Nc1cc(Cl)ccc1Cl)c1ccco1 | · | · | 12 | -18
Cc1ccc(S(=O)(=O)N2CCN(c3ccnc4cc(Cl)ccc34)CC2)cc1 | 2 | 4 | -102* | -36
COc1ccc(S(=O)(=O)N2CCCOC2CNC(=O)C(=O)NCc2ccccc2C)cc1 (stereo not drawn) | · | · | -2 | 7
Cc1coc2c(C)c3oc(=O)c(CCC(=O)N4CCC(C(=O)NCCCC(=O)O)(c5ccccc5)CC4)c(C)c3cc12 | -4 | 18 | -197* | -21
CCCCNc1c(-c2ccc(SC3CCCCC3)cc2)nc2ccccn12 | ? | -6 | -81* | ?
CCCCOc1ccc(C(=O)N/C(=C\c2ccc(OC)cc2)C(=O)OCc2ccco2)cc1 | -3 | 14 | 1 | -11
SMILES | TRPV1 agonist | TRPV1 potentiator | KCNH2 3.1 inh | hERG WT inh
CCn1cc(CN2CCCC(CNS(=O)(=O)c3ccc(OC)cc3)C2)cn1 (stereo not drawn) | 1 | -11 | · | 2
OCCOc1cccc(CN2CCC(CO)(CCOc3ccccc3)CC2)c1 | -1 | 9 | -15 | ·
CCC(C)Sc1cc(-c2nc3ccc(C)cn3c2NCc2ccccc2)ccc1OC (stereo not drawn) | · | · | -102* | ?
CCOC(=O)C1(CCCc2ccccc2)CCN(C2CCSCC2)CC1 | 11 | -4 | -107* | -126*
Cc1cc(C)n2nc(C(=O)OCC(=O)NCc3ccc(F)cc3)nc2n1 | · | · | -2 | 2
Cc1ccc(C(=O)O)cc1NC(=O)CCc1c(C)noc1C | · | · | 16 | 1
Cc1nn(-c2ccccc2)c2c1CC(=O)Nc1ccccc1-2 | · | · | 11 | 10
CCCCn1nc(NC(=O)COC)c2cc3ccc(C)cc3nc21 | 89* | -22 | 16 | 0
Cc1ccc(C(=O)N/C(=C/c2ccc(F)cc2)C(=O)NCc2ccncc2)cc1 | 29 | 3 | -90* | ?
